Reference: PubChem BioAssay AID1159580 (chemical genetic matrix, 2015)
The whole screen tested about 5,500 compounds, of which about 2,000 (36%) were called active. Roughly 18% stayed inconclusive and do not appear here. Cut-off read from the data, not from the text of the source: active = normalized growth mostly below about 0.91 (no sharp cut-off); inconclusive = no clear call, values can overlap the other calls; inactive = mostly above about 0.92. The list shows a part of the results.

Test: chemical genetic growth profiling, strain panel (AID 1159580);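 note: tested at 20 µM; growth read once vehicle control cultures reached saturation at 30 °C; 1 = growth at the plate median or of vehicle wells; lower values mean less growth of the strain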
Conditions: S. cerevisiae deletion strains, growth OD
[1] = locus YAL013W, strain DEP1, stronger effect = lower value
[2] = locus YMR307W, strain GAS1, stronger effect = lower value
[3] = locus YNL128W, strain TEP1, stronger effect = lower value
[4] = locus YNL153C, strain GIM3, stronger effect = lower value
[5] = locus YNL322C, strain KRE1, stronger effect = lower value
[6] = locus YAL040C, strain CLN3, stronger effect = lower value
[7] = locus YCL061C, strain MRC1 (second series), stronger effect = lower value
[8] = locus YDR363W, strain ESC2, stronger effect = lower value
[9] = locus YER002W, strain NOP16, stronger effect = lower value
[10] = locus YGR229C, strain SMI1, stronger effect = lower value
[11] = locus YMR263W, strain SAP30, stronger effect = lower value
[12] = locus YNL175C, strain NOP13, stronger effect = lower value
[13] = locus YNL197C, strain WHI3, stronger effect = lower value
[14] = locus YNL224C, strain SQS1, stronger effect = lower value
[15] = locus YOR083W, strain WHI5 (second series), stronger effect = lower value
[16] = locus YGR078C, strain PAC10, stronger effect = lower value
[17] = locus YPL241C, strain CIN2, stronger effect = lower value

Measured: normalized growth

CC1=CC(=O)C2=C(C)CC[C@@H]3[C@H](OC(=O)[C@H]3C)[C@@H]12
inactive: [1] 1 | locus YBR021W, strain FUR4, stronger effect = lower value 0.965 | locus YBR229C, strain ROT2, stronger effect = lower value 0.987 | locus YCL029C, strain bik1, stronger effect = lower value 0.975 | locus YDL035C, strain GPR1, stronger effect = lower value 0.998 | locus YDL074C, strain BRE1, stronger effect = lower value 0.986 | locus YDL101C, strain DUN1, stronger effect = lower value 0.995 | locus YDL185W, strain tfp1, stronger effect = lower value 0.978 | locus YDL192W, strain arf1, stronger effect = lower value 1.01 | locus YDR101C, strain arx1, stronger effect = lower value 0.981 | locus YDR162C, strain NBP2, stronger effect = lower value 1.01 | locus YDR318W, strain mcm21, stronger effect = lower value 1 | locus YDR388W, stronger effect = lower value 0.981 | locus YDR502C, strain sam2, stronger effect = lower value 0.983 | locus YEL061C, strain CIN8, stronger effect = lower value 0.997 | locus YER110C, stronger effect = lower value 0.979 | locus YER155C, strain BEM2, stronger effect = lower value 0.987 | locus YER167W, strain BCK2, stronger effect = lower value 0.992 | locus YGL078C, strain dbp3, stronger effect = lower value 0.977 | locus YGL086W, strain mad1, stronger effect = lower value 0.979 | locus YGL248W, strain PDE1, stronger effect = lower value 1.01 | locus YGR135W, strain pre9, stronger effect = lower value 0.997 | locus YGR252W, strain gcn5, stronger effect = lower value 1.07 | locus YHR030C, strain SLT2, stronger effect = lower value 0.99 | locus YHR079C, strain IRE1 (second series), stronger effect = lower value 0.985 | locus YHR094C, strain hxt1, stronger effect = lower value 0.991 | locus YHR129C, strain ARP1, stronger effect = lower value 0.997 | locus YHR200W, strain rpn10, stronger effect = lower value 0.998 | locus YIL066C, strain RNR3, stronger effect = lower value 0.999 | locus YIL073C, strain SPO22, stronger effect = lower value 0.99 | locus YIL125W, strain kgd1, stronger effect = lower value 0.986 | locus YIR030C, strain dcg1, stronger effect = lower value 0.985 | locus YJL095W, strain BCK1, stronger effect = lower value 1.04 | locus YJL134W, strain LCB3, stronger effect = lower value 0.992 | locus YJL168C, strain set2, stronger effect = lower value 0.984 | locus YJL187C, strain SWE1 (second series), stronger effect = lower value 1.01 | locus YJR043C, strain POL32, stronger effect = lower value 1.01 | locus YKL009W, strain mrt4, stronger effect = lower value 1 | locus YKL068W, stronger effect = lower value 0.985 | locus YKL085W, strain MDH1 (second series), stronger effect = lower value 0.995 | locus YKL085W, strain MDH1, stronger effect = lower value 0.995 | locus YKL190W, strain CNB1, stronger effect = lower value 1.01 | locus YKR001C, strain vps1, stronger effect = lower value 0.965 | locus YLR039C, strain RIC1, stronger effect = lower value 1.02 | locus YLR058C, strain SHM2, stronger effect = lower value 1 | locus YLR102C, strain apc9, stronger effect = lower value 0.981 | locus YLR262C, strain YPT6, stronger effect = lower value 1.01 | locus YLR268W, strain sec22, stronger effect = lower value 0.976 | locus YLR330W, strain CHS5, stronger effect = lower value 0.993 | locus YLR342W, strain FKS1 (second series), stronger effect = lower value 0.989 | locus YLR371W, strain rom2, stronger effect = lower value 0.959 | locus YLR418C, strain cdc73, stronger effect = lower value 1.01 | locus YML016C, strain PPZ1, stronger effect = lower value 0.99 | locus YML032C, strain rad52, stronger effect = lower value 1.01 | locus YML124C, strain tub3, stronger effect = lower value 0.989 | locus YMR078C, strain ctf18, stronger effect = lower value 1 | locus YMR223W, strain ubp8, stronger effect = lower value 1.03 | [2] 1 | locus YNL067W, strain RPL9B, stronger effect = lower value 1.02 | [3] 0.984 | [4] 1.01 | locus YNL233W, strain BNI4, stronger effect = lower value 1 | locus YNL250W, strain rad50, stronger effect = lower value 0.995 | locus YNL271C, strain bni1, stronger effect = lower value 0.984 | locus YNL298W, strain CLA4, stronger effect = lower value 0.99 | locus YNL307C, strain MCK1, stronger effect = lower value 0.971 | [5] 1 | locus YNR052C, strain pop2, stronger effect = lower value 0.996 | locus YOL012C, strain htz1 0.989 | locus YOL147C, strain pex11, stronger effect = lower value 0.987 | locus YOR061W, strain CKA2, stronger effect = lower value 0.992 | locus YOR069W, strain VPS5, stronger effect = lower value 0.986 | locus YOR136W, strain idh2, stronger effect = lower value 0.971 | locus YOR144C, strain elg1, stronger effect = lower value 0.988 | locus YOR184W, strain ser1, stronger effect = lower value 0.974 | locus YOR316C, strain cot1, stronger effect = lower value 0.984 | locus YPL055C, strain LGE1, stronger effect = lower value 0.999 | locus YPR119W, strain clb2, stronger effect = lower value 1 | locus YPR141C, strain kar3, stronger effect = lower value 0.98 | locus YPR163C, strain tif3, stronger effect = lower value 0.978 | locus YPR167C, strain met16, stronger effect = lower value 1.02 | strain wtn01, stronger effect = lower value 0.971

COc1cc(/C=C(\C#N)C(=O)c2ccc(O)c(O)c2)cc(I)c1O
inactive: [1] 1.02 | [6] 1.03 | [7] 1.02 | [8] 1.02 | [9] 1 | [10] 0.971 | [11] 1.02 | [2] 1.03 | [3] 1.01 | [4] 1.02 | [12] 0.984 | [13] 1.04 | [14] 1 | [5] 1.03 | [15] 1.02

N#C/C(=C/c1ccc(O)c(O)c1)C(N)=S
active: [8] 0.73
inactive: [1] 0.959 | [6] 0.973 | [7] 0.997 | [9] 0.995 | [16] 0.995 | [10] 0.972 | [11] 0.956 | [2] 1 | [4] 0.988 | [12] 0.977 | [13] 0.98 | [14] 0.985 | [15] 0.958 | [17] 0.975

N#C/C(=C\c1ccc(O)c(O)c1)C(=O)c1ccc(O)c(O)c1
inactive: [6] 1 | [7] 0.995 | locus YDR150W, strain NUM1, stronger effect = lower value 0.997 | [8] 0.994 | [9] 1.02 | [16] 0.99 | [10] 1.03 | [2] 0.99 | [4] 1.04 | [12] 0.961 | [13] 0.994 | [14] 1 | [5] 0.99 | [15] 0.999 | [17] 0.991
